{"source": "PubChem BioAssay (Tox21)", "note": "“And” between values parts separate entries of the source, which are not always exact repeats. Equal entries are not always repeated. Inconclusive results are not listed. A call without a number means that no potency is given here. The source made the active and inactive calls. Calls come from the whole dose curve; as a rule, active = well fitted cell-killing curve with a large enough effect in the repeat runs; inconclusive = weak or mixed curves, or effect the other way; inactive = flat fitted curve, though single readings scatter. Potency is the fitted concentration of half-maximal effect.", "data": [{"experiment": "Nuclear factor erythroid 2-related factor 2/antioxidant responsive element (Nrf2/ARE) small molecule agonists: qHTS cell viability counter screen in human keratinocytes (AID 1919968); note: nearly all actives have a fitted effect of over 55% in size", "settings": "KeratinoSens HaCaT ARE cells viability, CellTiter-Fluor, 24 h; series mostly up to 92.4 µM", "source_text": "U.S. Tox21 Program National Center for Advancing Translational Sciences [NCATS] Division of Preclinical Innovation [DPI] U.S. Environmental Protection Agency [EPA] National Institutes of Environmental Health Sciences [NIEHS] National Toxicology Program [NTP] U.S. Food and Drug Administration [FDA] Tox21 Assay Overview: Oxidative stress has been implicated in the pathogenesis of a variety of diseases ranging from cancer to neurodegeneration. The antioxidant response element (ARE) signaling pathway plays an important role in the amelioration of oxidative stress. The KeratinoSens (Givaudan, Switzerland) is an in vitro test method which quantifies luciferase induction as a measure of activation of Keap1-Nrf2-antioxidationt/electrophile response element (ARE) dependant pathway in HaCaT human keratinocytes stably transfected with a selectable plasmid. The KeratinoSens assay is a cell-based assay with a reporter cell line to detect potential skin sensitizers by their ability to induce the Nrf2/ARE-response. The activation of the report gene under culture conditions can be detected by ONE-Glo Luciferase Assay System (Promega, Madison, WI). This cell line has been used to screen the Tox21 10K compound library to identify agonists that induce oxidative stress. The cytotoxicity of the Tox21 compound library against the KS-ARE cell line was tested in parallel by measuring the cell viability using CellTiter- Fluor assay system (Promega, Madison, WI) in the same wells.\nTox21 Assay Protocol Summary: HaCaT derived cell line KeratinoSens were dispensed at 1,500 cells/5uL/well in 1536-well white wall/solid bottom plates using a Multidrop Combi (ThermoFisher Scientific, Waltham, MA) dispenser. After the assay plates were incubated at 37 C/5% CO2 for 5 h, 23 nL of compounds dissolved in DMSO, positive controls or DMSO only was transferred to the assay plate by a pintool workstation (Kalypsys, San Diego, CA). The plates were incubated at 37 C/5% CO2 for 23 h, followed by addition of 1uL/well of CellTiter-Fluor reagent into the assay plates using a Flying Reagent Dispenser (Aurora Discovery, San Diego, CA) for cell viability readout that measures cytotoxicity. After 1 h incubation at 37 C/5% CO2 the fluorescence intensity was measured using a ViewLux (PerkinElmer, Shelton, CT) plate reader.", "values": [{"smiles": "CCCCC/C=C\\C/C=C\\CCCCCCCC(=O)OC", "Potency": "inactive"}, {"smiles": "O=C1c2c(O)cccc2Cc2cccc(O)c21", "Potency": "inactive"}, {"smiles": "CCCCCCCCCCC=CC1CC(=O)OC1=O", "note": "(stereo not given)", "Potency": "inactive"}, {"smiles": "CC(=O)Nc1cccc(O)c1", "Potency": "inactive"}, {"smiles": "Nc1ncnc2nc[nH]c12", "Potency": "inactive"}, {"smiles": "COC(=O)CCC(=O)OC", "Potency": "inactive"}, {"smiles": "CC(O)COc1ccccc1", "note": "(stereo not given)", "Potency": "inactive"}, {"smiles": "Cc1ccc(C(C)C)cc1", "Potency": "inactive"}, {"smiles": "NC(=O)c1cnccn1", "Potency": "inactive"}, {"smiles": "COC(=O)c1cccc(C(=O)OC)c1", "Potency": "inactive"}, {"smiles": "CCCCCCCCCCCC[N+](C)(C)Cc1ccccc1", "Potency": "23.9 µM (active) and 29.7 µM (active) and 11.9 µM (active)"}, {"smiles": "NCCN", "Potency": "inactive"}, {"smiles": "CC(=O)c1ccc(O)cc1", "Potency": "inactive"}, {"smiles": "Oc1c(Cl)cc(Cl)c(Cl)c1Cl", "Potency": "inactive"}, {"smiles": "C=CC(=O)OCCC(=O)O", "Potency": "inactive"}, {"smiles": "C/C=C(C)/C=C/C=C(C)C", "Potency": "inactive"}, {"smiles": "O=C(O)c1ccc(C(=O)O)cc1", "Potency": "inactive"}, {"smiles": "CN(C)C", "Potency": "inactive"}, {"smiles": "C=CCCCCCCCCC(=O)O", "Potency": "inactive"}, {"smiles": "CC(=O)c1ccccn1", "Potency": "inactive"}, {"smiles": "c1ccc(Oc2ccccc2)cc1", "Potency": "inactive"}, {"smiles": "CC1=C(/C=C/C(C)=C/C=C/C(C)=C/C(=O)O)C(C)(C)CCC1", "Potency": "inactive"}, {"smiles": "O=Cc1ccccc1O", "Potency": "inactive"}, {"smiles": "OC[C@@H](O)[C@@H](O)[C@H](O)[C@@H](O)CO", "Potency": "inactive"}, {"smiles": "CCCCCCO", "Potency": "inactive"}, {"smiles": "CC(=O)C(C)C", "Potency": "inactive"}, {"smiles": "COc1c(Cl)c(Cl)c(Cl)c(Cl)c1Cl", "Potency": "inactive"}, {"smiles": "NC(=O)c1ncn([C@@H]2O[C@H](CO)[C@@H](O)[C@H]2O)n1", "Potency": "inactive"}, {"smiles": "OCC(O)CS", "note": "(stereo not given)", "Potency": "inactive"}, {"smiles": "CCC(O)OC(O)CC", "note": "(stereo not given)", "Potency": "inactive"}, {"smiles": "O=C(OCc1ccccc1)c1ccccc1O", "Potency": "inactive"}, {"smiles": "Oc1ccc2ccccc2c1N=Nc1ccccc1", "Potency": "inactive"}, {"smiles": "O=C(O)c1ccccc1", "Potency": "inactive"}, {"smiles": "CN1C(C(=O)Nc2ccccn2)=C(O)c2ccccc2S1(=O)=O", "Potency": "inactive"}, {"smiles": "OCCc1ccccc1", "Potency": "inactive"}, {"smiles": "C[C@@H](O)[C@H]1C(=O)N2C(C(=O)O)=C(S[C@@H]3CN[C@H](C(=O)N(C)C)C3)[C@H](C)[C@H]12", "Potency": "inactive"}, {"smiles": "Cc1cc(C)c(C)cc1C", "Potency": "inactive"}, {"smiles": "CC(=O)[C@H]1CC[C@H]2[C@@H]3CC=C4C[C@@H](O)CC[C@]4(C)[C@H]3CC[C@]12C", "Potency": "inactive"}, {"smiles": "CCCCCCCCCCCCCCCCCC(=O)OCC(O)CO", "note": "(stereo not given)", "Potency": "inactive"}, {"smiles": "O=C(c1ccccc1)C(O)c1ccccc1", "note": "(stereo not given)", "Potency": "inactive"}]}]}
